Experimental findings from PubChem BioAssay (Tox21) are described below.

A short description of experiment [1]: qHTS assay to identify small molecule antagonists of the thyroid receptor (TR) signaling pathway - cell viability counter screen (AID 743064). Note: nearly all actives have a fitted effect of over 50% in size. The procedure, abridged:
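Plate GH3.TRE-Luc cells; incubate 4 h at 37 °C; add compound, then T3 to 1 nM final; incubate 23.5 h; add CellTiter-Fluor; incubate 30 min at 37 °C, 5% CO2; read fluorescence.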
A general note: In qHTS, concentration-response curves come from the screen itself.

The nature of experiment [2]: qHTS assay to identify small molecule antagonists of the thyroid receptor (TR) signaling pathway (AID 743065). Note: series mostly up to about 70 µM; nearly all actives have a fitted effect of over 55% in size. The method in brief: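 Antagonism measured as loss of luciferase signal in GH3 cells stably carrying a TRE-luciferase reporter, co-treated with compound and T3 (1 nM final) for 23.5 h at 37 C. Viability was read in the same well by CellTiter-Fluor.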
The subject of experiment [3] is thyroid hormone receptor (rat, GH3 cells). In words: qHTS assay to identify small molecule agonists of the thyroid receptor (TR) signaling pathway (AID 743066; calls by dose curve).
Experiment [4] has as its target Estrogen receptor (Homo sapiens) (UniProt P03372). In words: qHTS assay to identify small molecule antagonists of the estrogen receptor alpha (ER-alpha) signaling pathway (AID 743069; active = well fitted curve in the direction sought with a large enough effect in the signal ratio in the repeat runs, not every such curve was filed as active; the % refers to the signal ratio). The procedure, abridged:
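Antagonist mode: compounds in DMSO were co-added with 17beta-estradiol to ER-alpha-bla HEK293 cells (2% charcoal-stripped serum) and left 18 h at 37C. Reporter inhibition was measured as FRET fluorescence after 2 h LiveBLAzer substrate at room temperature.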

Experiment [5] in a line: qHTS assay to identify small molecule antagonists of the estrogen receptor alpha (ER-alpha) signaling pathway - cell viability counter screen (AID 743074; calls by dose curve;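 note: HEK293 cells carrying ER-alpha-UAS-bla reporter stimulated with 17beta-estradiol; nearly all actives have a fitted effect of over 45% in size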).
Experiment [6] addresses Estrogen receptor (Homo sapiens) (UniProt P03372). As to the kind of experiment: qHTS assay to identify small molecule agonists of the estrogen receptor alpha (ER-alpha) signaling pathway (AID 743075; calls by dose curve;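 note: HEK293 GripTite cells with ER-alpha and UAS-driven beta-lactamase reporter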).
For experiment [7] the target is unchanged. As to the kind of experiment: qHTS assay to identify small molecule agonists of the estrogen receptor alpha (ER-alpha) signaling pathway using the BG1 cell line (AID 743079). Note: nearly all actives have a fitted effect of over 20% in size. Note: potency is the fitted concentration of half-maximal effect.
A short description of experiment [8]: qHTS assay to identify small molecule antagonists of the estrogen receptor alpha (ER-alpha) signaling pathway using the BG1 cell line (AID 743080; calls by dose curve;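 note: BG1 cells stimulated with 17beta-estradiol alongside compound; nearly all actives have a fitted effect of over 25% in size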; note: potency is the fitted concentration of half-maximal effect). The method in brief: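 Quantitative HTS on the Tox21 10K library: BG1 cells with endogenous ER-alpha and ERE-luciferase reporter, 17beta-estradiol stimulation, 21.5 h compound exposure, luminescence endpoint with parallel fluorescence cytotoxicity counter-read.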

Experiment [9] is described as follows: qHTS assay to identify small molecule antagonists of the estrogen receptor alpha (ER-alpha) signaling pathway using the BG1 cell line - cell viability counter screen (AID 743081).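 Note: compound given together with 17beta-estradiol as the ER stimulus; series mostly up to about 70 µM; nearly all actives have a fitted effect of over 45% in size.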
Another experiment deals with Aromatase (Homo sapiens) (UniProt P11511). In words: qHTS assay to identify aromatase inhibitors (AID 743083). Note: nearly all actives have a fitted effect of over 55% in size. Note: potency is the fitted concentration of half-maximal effect.
Chain of Aromatase (Homo sapiens) (P11511 whole entry, looked up): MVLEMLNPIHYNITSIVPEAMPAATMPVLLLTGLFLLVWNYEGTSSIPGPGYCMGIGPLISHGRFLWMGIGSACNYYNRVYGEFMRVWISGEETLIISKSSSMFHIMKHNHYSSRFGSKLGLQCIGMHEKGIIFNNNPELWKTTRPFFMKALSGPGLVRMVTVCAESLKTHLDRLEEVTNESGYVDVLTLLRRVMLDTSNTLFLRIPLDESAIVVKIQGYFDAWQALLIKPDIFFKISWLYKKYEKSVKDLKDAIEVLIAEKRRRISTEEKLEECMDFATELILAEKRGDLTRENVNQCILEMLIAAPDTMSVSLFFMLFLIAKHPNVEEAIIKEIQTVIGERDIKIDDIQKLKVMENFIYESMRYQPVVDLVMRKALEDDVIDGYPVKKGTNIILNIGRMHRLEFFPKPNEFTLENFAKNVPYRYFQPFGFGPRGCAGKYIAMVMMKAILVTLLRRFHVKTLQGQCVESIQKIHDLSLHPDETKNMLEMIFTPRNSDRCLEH
Experiment [10] can be described thus: qHTS assay to identify aromatase inhibitors - cell viability counter screen (AID 743084).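 Note: cells stimulated with testosterone during compound exposure; nearly all actives have a fitted effect of over 55% in size.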
Experiment [11] can be described thus: qHTS assay to identify small molecule that activate the aryl hydrocarbon receptor (AhR) signaling pathway - cell viability counter screen (AID 743086). Note: series mostly up to about 70 µM; nearly all actives have a fitted effect of over 45% in size. The procedure, abridged: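 Cytotoxicity counter screen: CellTiter-Fluor signal (30 min, 37 C) in 4000 HepG2 cells/well carrying the DRE-luciferase reporter, following 24 h compound exposure at 37 C.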
For experiment [12], the target named is Peroxisome proliferator-activated receptor gamma (Homo sapiens) (UniProt P37231). In words: qHTS assay to identify small molecule agonists of the peroxisome proliferator-activated receptor gamma (PPARg) signaling pathway (AID 743094; active = well fitted activation curve with a large enough effect in the signal ratio in the repeat runs, not every such curve was filed as active; the % refers to the signal ratio). The method in brief:
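Agonist activity was taken from a beta-lactamase reporter (FRET substrate, 1 h at room temperature) in HEK293H cells carrying a PPARg UAS-bla construct. Compounds in DMSO were incubated 17 h at 37C after a 5 h cell pre-incubation.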

A short description of experiment [13]: qHTS assay to identify small molecule antagonists of the peroxisome proliferator-activated receptor gamma (PPARg) signaling pathway - cell viability counter screen (AID 743194). Note: nearly all actives have a fitted effect of over 55% in size. The method in brief: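 Viability was measured as CellTiter-Glo luminescence in GeneBLAzer PPARg UAS-bla HEK293H cells. These cells had been exposed 17 h at 37 C to compounds together with rosiglitazone at 50 nM final, with the beta-lactamase readout taken in the same wells.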

Experiment [14] in a line: qHTS assay for small molecule agonists of the antioxidant response element (ARE) signaling pathway (AID 743202; active = well fitted activation curve with a large enough effect in the signal ratio in the repeat runs, not every such curve was filed as active; the % refers to the signal ratio). The method in brief: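 After 16 hours of compound treatment at 37 C, HepG2 cells with a stably integrated ARE-driven beta-lactamase reporter were loaded 2 hours at room temperature with LiveBLAzer B/G FRET substrate and fluorescence intensity measured.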
Experiment [15] is described as follows: qHTS assay for small molecule agonists of the antioxidant response element (ARE) signaling pathway - cell viability counter screen (AID 743203; calls by dose curve; note: nearly all actives have a fitted effect of over 55% in size). The method in brief: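 Viability counter screen: CellTiter-Glo luminescence, read after 30 min at room temperature, in ARE-bla HepG2 wells. Compound exposure lasted 16 h at 37C/5% CO2, following a 5 h pre-incubation of the cells after plating.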

Experiment [16] is described as follows: qHTS assay for small molecule activators of the heat shock response signaling pathway - cell viability counter screen (AID 743209). Note: nearly all actives have a fitted effect of over 50% in size. The method in brief: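 Cytotoxicity counter screen run in the same wells as the heat-shock bla reporter assay: HeLa HSE-bla cells, 5 h compound exposure at 37 C, viability read by CellTiter-Glo luminescence.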
The nature of experiment [17]: qHTS assay for small molecule activators of the heat shock response signaling pathway (AID 743210; active = well fitted activation curve with a large enough effect in the signal ratio in the repeat runs, with a control signal flat, not every such curve was filed as active; the % refers to the signal ratio; note: series mostly up to about 63 µM). The procedure, abridged:
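Compound exposure lasted 5 h at 37 C in HeLa cells carrying a heat-shock-element-driven beta-lactamase reporter. Read-out: fluorescence intensity after 2.5 h room-temperature loading with LiveBLAzer B/G FRET substrate.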

Experiment [18] has as its target Aryl hydrocarbon receptor (Homo sapiens) (UniProt P35869). As to the kind of experiment: qHTS assay to identify small molecule that activate the aryl hydrocarbon receptor (AhR) signaling pathway (AID 743085).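 Note: HG2L7.5c1 human HepG2 liver cells with stably integrated DRE-driven firefly reporter; series mostly up to about 70 µM; nearly all actives have a fitted effect of over 15% in size.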 The procedure, abridged: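 Steps: seed HepG2-AhR-luc cells; allow 5 h at 37C; pin-transfer test compound or vehicle; incubate 24 h at 37C; add viability dye (30 min, 37C) and read fluorescence; add luciferase substrate (30 min, RT) and read luminescence.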

Experiment [19] has as its target Peroxisome proliferator-activated receptor gamma (Homo sapiens) (UniProt P37231). In words: qHTS assay to identify small molecule antagonists of the peroxisome proliferator-activated receptor gamma (PPARg) signaling pathway (AID 743191; calls by dose curve; note: series mostly up to about 63 µM; nearly all actives have a fitted effect of over 30% in size). The method in brief: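 Beta-lactamase reporter under UAS control in HEK293H PPARg-bla cells; compound treatment 17 h at 37C. Read-out: fluorescence intensity after 1 h room-temperature incubation with LiveBLAzer B/G FRET substrate.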

Results filed as inconclusive are left out. Values without a mark were called inactive. Active and inactive are the calls of the source. Unless noted, calls come from the whole dose curve; as a rule, active = well fitted curve in the direction sought with a large enough effect in the repeat runs; inconclusive = weak or mixed curves; inactive = no such curve, though single readings can be large; an effect the other way counts as inactive or inconclusive.

Chain of Peroxisome proliferator-activated receptor gamma (Homo sapiens) (P37231 whole entry, looked up): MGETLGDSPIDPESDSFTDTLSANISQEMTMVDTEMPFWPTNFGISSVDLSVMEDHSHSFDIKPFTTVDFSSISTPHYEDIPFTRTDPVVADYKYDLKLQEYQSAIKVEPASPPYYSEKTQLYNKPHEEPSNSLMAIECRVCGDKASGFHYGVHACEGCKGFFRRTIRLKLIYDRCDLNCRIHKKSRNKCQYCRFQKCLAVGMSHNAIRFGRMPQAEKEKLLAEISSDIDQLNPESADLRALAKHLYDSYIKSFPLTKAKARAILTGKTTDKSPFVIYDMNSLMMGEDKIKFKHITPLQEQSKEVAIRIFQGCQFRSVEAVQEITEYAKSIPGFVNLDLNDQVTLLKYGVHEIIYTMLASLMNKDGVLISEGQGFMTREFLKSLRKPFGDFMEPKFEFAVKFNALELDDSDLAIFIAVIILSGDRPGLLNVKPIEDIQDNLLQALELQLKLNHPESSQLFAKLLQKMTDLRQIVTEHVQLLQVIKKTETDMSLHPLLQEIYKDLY
Chain of Estrogen receptor (Homo sapiens) (P03372 whole entry, looked up): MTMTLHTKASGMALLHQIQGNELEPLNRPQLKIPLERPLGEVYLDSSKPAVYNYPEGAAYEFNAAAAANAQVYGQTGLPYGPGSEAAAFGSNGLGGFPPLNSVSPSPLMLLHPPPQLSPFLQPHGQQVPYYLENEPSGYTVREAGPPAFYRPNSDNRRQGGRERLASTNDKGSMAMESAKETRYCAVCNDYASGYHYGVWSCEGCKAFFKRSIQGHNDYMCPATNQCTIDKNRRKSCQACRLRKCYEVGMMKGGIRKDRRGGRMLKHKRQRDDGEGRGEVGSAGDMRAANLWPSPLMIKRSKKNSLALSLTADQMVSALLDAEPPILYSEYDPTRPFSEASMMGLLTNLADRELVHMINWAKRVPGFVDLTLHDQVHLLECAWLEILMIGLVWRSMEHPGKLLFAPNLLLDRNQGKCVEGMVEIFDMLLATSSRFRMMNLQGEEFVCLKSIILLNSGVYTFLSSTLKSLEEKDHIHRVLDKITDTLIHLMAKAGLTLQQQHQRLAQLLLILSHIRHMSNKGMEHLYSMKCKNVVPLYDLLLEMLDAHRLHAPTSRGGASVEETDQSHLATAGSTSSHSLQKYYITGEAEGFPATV
Chain of Aryl hydrocarbon receptor (Homo sapiens) (P35869 whole entry, looked up): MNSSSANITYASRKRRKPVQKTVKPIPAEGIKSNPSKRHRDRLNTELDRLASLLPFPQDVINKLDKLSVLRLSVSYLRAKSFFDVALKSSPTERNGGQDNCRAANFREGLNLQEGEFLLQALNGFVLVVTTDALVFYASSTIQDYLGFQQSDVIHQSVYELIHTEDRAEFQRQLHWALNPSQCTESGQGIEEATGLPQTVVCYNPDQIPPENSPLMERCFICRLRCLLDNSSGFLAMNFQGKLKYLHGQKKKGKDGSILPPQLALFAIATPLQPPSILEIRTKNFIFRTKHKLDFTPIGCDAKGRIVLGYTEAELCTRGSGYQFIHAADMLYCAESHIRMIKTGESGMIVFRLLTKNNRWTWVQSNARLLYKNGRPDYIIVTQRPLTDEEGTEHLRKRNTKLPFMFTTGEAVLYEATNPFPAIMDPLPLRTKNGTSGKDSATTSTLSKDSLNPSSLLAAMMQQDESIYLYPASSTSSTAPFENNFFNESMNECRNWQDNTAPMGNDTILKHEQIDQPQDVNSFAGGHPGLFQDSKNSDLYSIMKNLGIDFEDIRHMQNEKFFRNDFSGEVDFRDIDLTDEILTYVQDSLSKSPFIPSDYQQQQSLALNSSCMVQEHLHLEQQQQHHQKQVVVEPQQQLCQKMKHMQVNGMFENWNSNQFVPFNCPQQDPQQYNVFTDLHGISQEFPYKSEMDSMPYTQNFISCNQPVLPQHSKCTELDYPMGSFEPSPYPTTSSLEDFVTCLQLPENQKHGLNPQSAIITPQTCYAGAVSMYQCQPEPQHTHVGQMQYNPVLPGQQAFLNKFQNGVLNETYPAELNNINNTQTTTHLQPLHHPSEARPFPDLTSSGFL

For the compound `C=CCOCC(O)CS(=O)(=O)O` (stereo not drawn), the Potency entry in experiment [1], in [2], in [3], in experiment [4], in experiment [6] and in experiment [7] was “inactive” throughout. Also, the Potency entry (in experiment [8]; with Aromatase (Homo sapiens); in experiment [10]; in experiment [11]; in [13]; in experiment [14]) was “inactive” in each case. Also, the result in experiment [5], in [9], in [12], in experiment [15], in experiment [16] and in experiment [17] was inactive.
For the compound `CC(C)CCOC(=O)CC(C)C`, the Potency entry in [1], in experiment [2], in experiment [3], in [4], in [6] and in experiment [7] was “inactive” each time. Also, the Potency result (in [8]; in the experiment with Aromatase (Homo sapiens); in experiment [10]; in experiment [18]; in experiment [11]; in experiment [13]) was “inactive” in each case. In experiment [14], the Potency result is “inactive”. Further, the result in [5], in experiment [9], in [19], in [15], in [16] and in [17] was inactive.
Regarding `NS(=O)(=O)c1cc2c(cc1Cl)NC(CSCc1ccccc1)=NS2(=O)=O`, the Potency entry in experiment [1], in [2], in [3], in [4], in [6] and in [7] was “inactive” throughout. Further, the Potency entry (in experiment [8]; with Aromatase (Homo sapiens); in experiment [10]; in experiment [18]; in [11]) was “inactive” throughout. For the same compound, the outcome in experiment [5], in experiment [9], in experiment [12], in experiment [15], in experiment [16] and in [17] was inactive.
Turning to `O=S(=O)(c1cccc2cnccc12)N1CCCNCC1`, the Potency entry in experiment [1], in experiment [2], in experiment [3], in [4], in [6] and in experiment [10] was “inactive” in each case. Also, the Potency result in [11] and in [13] was “inactive” throughout. Also, the compound was classed as inactive in experiment [5], in experiment [9], in experiment [19], in experiment [15], in experiment [16] and in experiment [17]. The Potency in [8] is 6.68 µM (active); with Aromatase (Homo sapiens), 13.3 µM (active).
Take `CCCOc1ccccc1-c1nc2n[nH]nc2c(=O)[nH]1`: the Potency entry in experiment [1], in experiment [2], in [3], in experiment [4], in experiment [6] and in [7] was “inactive” each time. Further, the Potency result (in experiment [8]; in the experiment with Aromatase (Homo sapiens); in experiment [10]; in [14]) was “inactive” throughout. The compound was classed as inactive in experiment [5], in experiment [9], in [12], in experiment [15], in [16] and in experiment [17].
With `CCO[Si](CCCN=C=O)(OCC)OCC`, the Potency entry in experiment [1], in [2], in experiment [3], in experiment [4], in experiment [6] and in experiment [7] was “inactive” throughout. In addition, the Potency result (in [8]; in the experiment with Aromatase (Homo sapiens); in experiment [10]; in [18]; in experiment [11]) was “inactive” throughout. Moreover, the compound was called inactive in experiment [9], in experiment [12], in experiment [19], in experiment [15], in experiment [16] and in [17].
For the compound `CC(C)=CC(=O)O`, the Potency entry in experiment [1], in experiment [2], in experiment [3], in experiment [4], in [6] and in experiment [8] was “inactive” in each case. For the same compound, the Potency result (in the experiment with Aromatase (Homo sapiens); in [10]; in experiment [11]; in experiment [14]) was “inactive” throughout. The call in experiment [5], in experiment [9], in experiment [12], in experiment [19], in experiment [15] and in experiment [16] was inactive. Moreover, in [17], the compound was called inactive. Besides, the Potency in [7] is 54.5 µM (active).
As to `NC(=O)Nc1nc2ccccc2[nH]1`, the Potency result in experiment [1], in [2], in experiment [3], in [4], in experiment [6] and in [7] was “inactive” throughout. Moreover, the Potency entry (in experiment [8]; with Aromatase (Homo sapiens); in [10]; in [11]; in [13]) was “inactive” in each case. Also, the result in [5], in [9], in experiment [12], in [19], in experiment [15] and in [16] was inactive.
